# Compound activity from PubChem.
# Pf growth 48h – P. falciparum growth inhibition at 48 hours (one generation); P. falciparum luciferase growth in erythrocytes, 48 h; Potency, µM (titrated, usually from 28.7 µM), hits mostly inhibitors; actives 5.9% (n = 310,000); AID 504832; active means well fitted inhibition curve with a large enough effect; inconclusive means small, poorly fitted or top-dose-only effect, or another doubt; inactive means no such curve, though single readings can be large or run the other way
#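 Cell-based growth assay: transgenic P. falciparum expressing firefly luciferase, cultured in red cells within RPMI 1640 containing 0.5% w/v Albumax, 24 mM bicarbonate and gentamycin. A drop in luciferase activity indicates inhibition.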
# SARS PLpro yeast – inhibitors of SARS-CoV papain-like protease in yeast | S. cerevisiae expressing SARS-CoV PLpro, growth rescue | actives 0.19% (n = 330,000) | Potency, µM (titrated, usually from 32.9 µM), most hits filed as activators | AID 485353; further: nearly all actives have a fitted effect of over 55% in size
# NS1 inh – inhibitors of influenza NS1 protein function; actives 0.4% (n = 270,000); Potency, µM (doses to about 46.1 µM); further: actives are rising curves; nearly all actives have a fitted effect of over 50% in size
#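 Compounds were scored for reversing the slow growth caused by influenza A NS1 in S. cerevisiae, measured by optical density at 600 nm. Assay medium contained 2% galactose at pH 6.0; NS1-free yeast of the same strain were the positive control.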
# Shiga toxin inh – blocks Shiga toxin action in Vero cells | Vero cells, Shiga toxin protein synthesis inhibition reporter | inhibition, % at 38.7 µM | actives 9.2% (n = 290,000) | AID 2315; in the data active means inhibition mostly above about 28%, no sharp cut-off; inactive means mostly below about 43%
# Pf growth 96h – inhibits malaria parasite growth, 96 h; Potency, µM (highest dose often 28.7 µM), actives largely listed as inhibitors; AID 504834; actives 6.9% (n = 320,000); P. falciparum luciferase reporter growth, 96 h; active means well fitted inhibition curve with a large enough effect; inconclusive means small, poorly fitted or top-dose-only effect, or another doubt; inactive means no such curve, though single readings can be large or run the other way
#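 Compounds incubated with erythrocytes infected by luciferase-expressing P. falciparum (2% hematocrit, 0.05% parasitemia final) for 96 hours, 37 C in 5% CO2. Growth inhibition scored as decreased luciferase luminescence.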
# CHX counter – counter-screen for Shiga toxin inhibitors: cycloheximide protein synthesis inhibition | max response, % | AID 2314 | actives 12% (n = 300,000) | cell reporter, cycloheximide protein synthesis inhibition counterscreen; in the data active means max response mostly above about 13%, no sharp cut-off; inactive means mostly below about 14%; further: read at 38.3 µM for the half of the compounds with a filed dose
# A number is an active result; i = inactive; ? = inconclusive; nt = no result given. Only some compounds are listed: those with a hit (about 21% of all), similar ones and a draw of the others. Unless noted, the call rests on the fitted dose curve.
SMILES,Pf growth 48h,SARS PLpro yeast,NS1 inh,Shiga toxin inh,Pf growth 96h,CHX counter
CCCOc1ccccc1N/C(=N/c1nc(C)cc(C)n1)NC(=O)Nc1ccc(Cl)cc1,13µM,i,i,i,i,i
CCN(CC)S(=O)(=O)c1ccc(/C=C/C(=O)OCC(=O)NCc2ccc3c(c2)OCO3)cc1,i,i,i,i,i,i
CC1CCC2(CC1)NC(=O)N(CC(=O)Nc1ccc(F)cc1)C2=O (stereo not given),i,i,nt,nt,i,nt
NC(=O)c1c(NC(=O)C(=O)N2CCOCC2)sc2c1CCCC2,?,i,i,i,i,i
Cc1ccc(-c2cc(C(=O)N/N=C/C(Br)=C/c3ccccc3)n[nH]2)o1,i,i,i,i,i,i
COc1ccc(CCNS(=O)(=O)c2ccc(Br)s2)cc1,i,i,i,38.6,i,29.2
C/C(=N\n1cnnc1)c1ccc(C#N)cc1,i,i,nt,i,?,i
Cc1ccccc1OCCNC(=S)Nc1ccccc1,?,i,i,i,?,i
CC1CCCC(C)N1CC(O)COC1CCC(C(C)(C)C)CC1 (stereo not given),10.4µM,i,i,i,i,i
CCCN1CCN(C(=O)CCS(=O)(=O)c2cc3c(cc2Cl)NC(=O)CO3)CC1,i,i,i,i,i,i
O=C(O)CCC(=O)N1CCN(c2ccccn2)CC1,i,i,i,i,i,i
CCOC(=O)Cc1ccc2sc(-c3ccccc3)nc2c1,i,i,i,31,i,58
CCN(CC)CCCN(Cc1cc2cc(OC)c(OC)cc2[nH]c1=O)C(=O)Nc1ccccc1,?,i,i,i,nt,i
O=C(O)C1CCCCC1C(=O)Nc1cc(C(F)(F)F)ccc1Cl (stereo not given),i,i,i,i,i,i
COc1ccc(-c2nnc(-c3ccccc3O)o2)cc1,i,i,i,63,i,45
CCOC(=O)N1CCN(c2ccccc2OC)CC1,i,i,i,i,i,i
FC(F)(F)c1cc(CCN2CCNC[C@H]2Cc2cccc3ccccc23)cc(C(F)(F)F)c1,?,i,nt,nt,?,nt
O=C1CCC(=O)N1CNc1ccc(Oc2ccccc2)cc1,i,nt,i,i,i,i
O=C(NCc1ccccn1)c1ccc([N+](=O)[O-])cc1,i,i,i,i,i,i
COc1ccc(-c2noc(CN(C(=O)c3c(-c4ccccc4Cl)noc3C)C(C)C)n2)cc1,10µM,i,i,i,nt,i
CCC(CC)NC(=O)Nc1ccc(F)cc1F,i,i,i,i,?,i
CCN1C(=O)CC(Sc2ccccc2N)C1=O (stereo not given),i,i,i,i,1.5µM,i
COc1ccc(-c2nc(SCC(=O)NCc3ccco3)c(-c3ccccc3)[nH]2)cc1OC,nt,i,i,i,?,i
Cc1ccc(OCc2nnc(SCC(=O)N3C(C)CCCC3C)o2)cc1 (stereo not given),i,i,i,i,i,i
Nc1cc(-c2ccc(Br)cc2)nc2cc(-c3ccccc3)nn12,i,i,nt,93,i,i
SMILES,Pf growth 48h,SARS PLpro yeast,NS1 inh,Shiga toxin inh,Pf growth 96h,CHX counter
COc1cc(OC)cc(C(=O)Nc2ccc3c(c2)OCCO3)c1,i,i,i,nt,?,26
CCN1CCN(c2cc(C)c3cc(NC(=S)N4CCCC(C)C4)ccc3n2)CC1 (stereo not given),i,i,i,62,i,33
CN(CCC#N)CC(=O)Nc1ccc(NC(=O)CN(C)CCC#N)cc1,i,?,i,i,i,i
Oc1c(C(c2ccccn2)N2CCC(Cc3ccccc3)CC2)cc(Cl)c2cccnc12 (stereo not given),2.9µM,i,nt,i,i,i
O=C(CCCC(=O)c1ccccc1)NCCc1ccccc1,i,i,i,i,i,i
C(=N\Nc1nccc(-c2cccnc2)n1)/c1ccccc1,?,i,i,88.6,i,55.7
CCN(Cc1ccccc1)C(=O)Cn1cc(S(=O)(=O)NC)c(S(=O)(=O)NC)c1,i,i,i,i,i,i
Cc1nnc(CN(C)C(=O)c2cc(COc3ccc(C)c(C)c3)on2)o1,i,i,i,i,?,35.9
CN1CCN(CC(=O)N(C)c2nc(-c3ccccc3)cs2)CC1,i,i,i,60.4,i,60.6
CCCn1ncc(CN2CCCC(C(=O)c3cccc(OC(C)C)c3)C2)c1C (stereo not given),13µM,i,i,i,12µM,i
